Measurements from PubChem BioAssay AID651957 (The Scripps Research Institute Molecular Screening Center, 2012).
Screen size: about 370,000 compounds; about 620 (0.17%) were called active.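 How the source made its calls: active means inhibition above the mean inhibition of all tested compounds plus 3 SD, set per campaign (cut at about 52% in these data); inactive means the rest.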 The sample as a whole holds a higher share of actives than the screen did.

molecular target: Nuclear receptor coactivator 2 (Homo sapiens) (UniProt Q15596); assay: inhibition of GAL4-SRC2 driven luciferase reporter, primary screen, SRC2 inhibitor project, cell-based, luminescence (AID 651957); conditions: HEK293 GAL4-SRC2 luciferase reporter, at 9 µM, hits give high values;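 further: 0% = DMSO treated cells and 100% = cells given Gossypol at 36 µM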
Sequence (Q15596 whole entry, looked up, the tested form may be a part): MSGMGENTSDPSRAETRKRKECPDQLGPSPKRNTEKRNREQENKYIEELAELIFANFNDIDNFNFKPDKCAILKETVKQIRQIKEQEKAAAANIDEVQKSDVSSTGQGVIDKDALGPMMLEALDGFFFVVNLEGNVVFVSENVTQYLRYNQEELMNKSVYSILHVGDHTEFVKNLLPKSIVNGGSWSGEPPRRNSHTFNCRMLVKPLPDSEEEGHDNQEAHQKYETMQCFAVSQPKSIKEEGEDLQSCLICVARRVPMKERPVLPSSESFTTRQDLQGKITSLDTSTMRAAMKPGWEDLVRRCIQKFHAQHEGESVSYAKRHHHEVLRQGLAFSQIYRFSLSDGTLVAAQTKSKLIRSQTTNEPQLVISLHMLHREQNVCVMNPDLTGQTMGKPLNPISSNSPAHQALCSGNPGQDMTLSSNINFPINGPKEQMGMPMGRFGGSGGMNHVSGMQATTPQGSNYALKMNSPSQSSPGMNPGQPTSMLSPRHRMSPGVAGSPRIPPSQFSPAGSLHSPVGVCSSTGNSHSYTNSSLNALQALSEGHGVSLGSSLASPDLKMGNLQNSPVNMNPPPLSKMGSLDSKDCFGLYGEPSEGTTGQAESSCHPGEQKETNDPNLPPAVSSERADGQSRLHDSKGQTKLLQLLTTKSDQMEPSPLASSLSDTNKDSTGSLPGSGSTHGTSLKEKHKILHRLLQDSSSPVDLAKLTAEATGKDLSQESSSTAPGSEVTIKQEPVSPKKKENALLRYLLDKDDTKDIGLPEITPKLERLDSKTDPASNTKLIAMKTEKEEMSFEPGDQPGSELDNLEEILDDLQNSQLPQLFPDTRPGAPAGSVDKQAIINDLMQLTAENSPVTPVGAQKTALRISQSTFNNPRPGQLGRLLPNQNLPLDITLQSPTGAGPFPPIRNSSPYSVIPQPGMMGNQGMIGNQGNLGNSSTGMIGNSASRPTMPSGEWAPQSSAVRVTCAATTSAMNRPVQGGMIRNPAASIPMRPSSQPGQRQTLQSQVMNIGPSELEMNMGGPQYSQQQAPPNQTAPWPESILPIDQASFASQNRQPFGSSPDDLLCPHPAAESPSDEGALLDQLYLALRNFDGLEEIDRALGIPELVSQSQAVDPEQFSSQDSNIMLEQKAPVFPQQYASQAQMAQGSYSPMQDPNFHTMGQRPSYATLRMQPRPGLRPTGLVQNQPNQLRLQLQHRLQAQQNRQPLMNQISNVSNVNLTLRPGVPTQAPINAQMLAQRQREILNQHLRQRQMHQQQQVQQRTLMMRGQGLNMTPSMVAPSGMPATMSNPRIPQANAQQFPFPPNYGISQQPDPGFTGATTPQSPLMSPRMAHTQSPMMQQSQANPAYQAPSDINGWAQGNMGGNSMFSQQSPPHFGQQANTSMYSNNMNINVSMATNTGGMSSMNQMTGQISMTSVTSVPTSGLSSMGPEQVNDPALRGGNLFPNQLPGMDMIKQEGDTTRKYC

inhibition, active:
COc1cc(SC)ccc1C(=O)Nc1nc(C)cs1 73.4%
CCOC(=O)C1=C(c2ccc(OC)cc2)C(=O)c2ccccc2C1=O 73.8%
Cc1cccc(NC(=O)c2nc(S(=O)(=O)Cc3ccccc3)ncc2Cl)c1 64.1%
COc1ccc(/C=C2/SC(=O)N(CCCCCC(=O)Nc3ccccc3C(=O)O)C2=S)cc1 58.3%

inhibition, inactive:
C[C@@H]1COc2cccc(N3CCCC3)c2S(=O)(=O)N1C -9.18%
COc1cccc(NC(=O)C2(C)CCN2Cc2ccccc2Cl)c1 (stereo not given) -0.04%
Cc1sc2nc(SCC(=O)c3ccc(O)c(O)c3)n(Cc3ccco3)c(=O)c2c1C 8.73%
CC(c1ccc(N)cc1)c1cn(C)c2ccccc12 (stereo not given) -4.44%
COc1ccc2cc(C(=O)O)n(CC(=O)c3ccccc3)c2c1 -12.1%
CC(=O)Nc1ccc(NC(=O)C(C)n2c3ccccc3c3nc(=O)cc(C)n32)cc1 (stereo not given) -6.71%
CN1CCNC(=O)C1CC(=O)NCCC1=CCCCC1 (stereo not given) 20.1%
COc1ccc(N2c3ccccc3CN(Cc3ccccc3)[C@@H](C)[C@H]2Cc2ccc(-c3ccccc3)cc2)cc1 -9.73%
CN(C)S(=O)(=O)c1ccc(NC(=O)COC(=O)Cn2[nH]c(=O)c3ccccc3c2=O)cc1 10.7%
Cc1cccc(C(=O)Nc2c(-c3ccc(F)cc3)nc3ncccn23)c1 16.3%
CC1(C)CC2CC(C)(CN2c2ncnc3ccc(Br)cc23)C1 (stereo not given) 17.4%
CCOC(=O)C1=C(C)NC2=C(C(=O)CC(C)(C)C2)C1c1ccc2c(c1)OCO2 (stereo not given) 11.6%
O=S1(=O)c2c(NCc3ccco3)cccc2Oc2ccccc2CN1Cc1cn(Cc2cccc(C(F)(F)F)c2)nn1 4.32%
C=CC1C(OC2OC(CO)C(O)C(O)C2O)OC=C(C(=O)OC)C1CC1CC(=O)CC(CC(=O)CCc2ccc(O)cc2)O1 (stereo not given) -3.45%
CCCC(CCC(=O)OC)(C(=O)OCC)c1csc(N)n1 (stereo not given) 11%
Cc1ccc(NC(=O)c2cc(C)nn2-c2ccccc2)c(C)c1 4.89%
O=C(NCCC1=CCCCC1)C1CCN(S(=O)(=O)c2ccc(Cl)s2)CC1 -18.3%
O=C(NC1CCCCN(Cc2cccc(C(F)(F)F)c2)C1=O)c1ccccc1I (stereo not given) 18.9%
CC(C)N1CCCCC(NC(=O)C(C)(C)C)C1=O (stereo not given) 11.4%
O=C(O)C1C2C=CC(C2)C1C(=O)N1CCN(CCO)CC1 (stereo not given) -0.51%
O=C1NC(c2ccccc2)CCC1(Cl)Cl (stereo not given) -13.7%
O=C(COC(=O)c1cnccn1)Nc1ccc(Cl)cc1C(F)(F)F -47.6%
Cc1cc(C(=O)COC(=O)CNC(=O)c2ccc(F)cc2)c(C)n1Cc1ccco1 -4.87%
Cc1ccc2oc(=O)c3cnn(CC(=O)N(Cc4ccco4)C4CCCCC4)c3c2c1 -25.6%
O=S1(=O)c2c(cccc2N2CC[C@H](O)C2)O[C@@H]2CCN1C2 -22.3%
COc1cccc(CN2CCN(Cc3ccc4cccc(F)c4n3)CC2CCO)c1 (stereo not given) -4.49%
CC(CCN1CCC(C(O)(c2ccccc2)c2ccccc2)CC1)Oc1ccc(C(F)(F)F)cc1 (stereo not given) -7.91%
CCOC(=O)C1=C(CC)Nc2ccccc2N=C1N 12.5%
CCOC(=O)C(C(=O)c1ccccc1)C(c1ccccc1)c1nccc2ccccc12 (stereo not given) 14.8%
CCOC(=O)[C@]12CCCC3=C1N(CCC3)C(=O)[C@@H](CC(=O)N1CCSCC1)C2 12.6%
CC(=O)Nc1ccc(S(=O)(=O)N2CCCC2C(=O)O)cc1 (stereo not given) 10.5%
CCNc1nc(NC(C)C)nc(OCCOC(=O)c2ccccc2)n1 -5.88%
Cc1ccc(CS(=O)(=O)CCC(=O)NC2CC2)cc1 -50%
CC(=O)OC12CCCN(C1)/C(=C/c1ccncc1)C2 (stereo not given) 12.7%
COc1cccc(NC(=O)N(C)C[C@@H]2OCc3cn(nn3)CCCC(=O)N([C@@H](C)CO)C[C@H]2C)c1 -2.21%
CCC(C)(C(=O)NC1CCCCC1)N(C)C(=O)c1ccc2c(c1)OCO2 (stereo not given) -11.6%
O=C(C1CCN(S(=O)(=O)c2ccccc2)CC1)N1CCN(C2CCCCC2)CC1 14.3%
CCOC(=O)[C@@]12CN(C(=O)OC(C)(C)C)CC=C1N(Cc1ccc(OC)cc1)C(=O)[C@H]2CC(=O)NCc1ccc(OC)c(OC)c1 -4.35%
CC(C)CNc1cccc2c1S(=O)(=O)N(Cc1cn(Cc3ccc(Cl)cc3)nn1)Cc1ccccc1O2 26.6%
O=C(NC1Cc2ccccc2C1)c1cc(COc2cccc(C(F)(F)F)c2)on1 11.1%
COC(=O)[C@@H]1C[C@@]2(O)[C@@H](O)[C@@H](O)[C@@H](O)C[C@H]2N1Cc1ccc(C)s1 -14.3%
CC(C)CNc1cccc2c1S(=O)(=O)N(Cc1cn(Cc3ccccc3C(F)(F)F)nn1)Cc1ccccc1O2 2.85%
O=C(CSc1nnc(-c2ccccc2)n1Cc1ccco1)Nc1ccccc1-c1ccccc1 -16.5%
CCCC[C@H]1C2CC(OC(=O)NCc3ccccc3)C(C2)[C@H]2CCCCN21 (stereo not given in full) -8.24%
COc1cccc(N(C)C(=O)[C@@H](C)[C@@H](O)c2ccc3ccccc3c2)c1 -32.8%
Cc1ccc(C2=CCN(C)C(=O)N2c2ccc(Cl)cc2)cc1 30.5%
CCOC(=O)N1CCN(C(=O)C[C@H]2C[C@@]3(C(=O)OC)C(=C[C@H](C(C)(C)C)O[C@@H]3C)N(Cc3ccc(Cl)cc3Cl)C2=O)CC1 23.9%
O=S1(=O)c2ccc(Br)cc2OC[C@@H](Cc2ccccc2)N1Cc1cn(Cc2ccco2)nn1 -13.6%
COC(=O)[C@]12C[C@H](CC(=O)NCc3ccccc3)C(=O)N(CCC3=CCCCC3)C1=C[C@H](C(C)(C)C)O[C@@H]2C 28.1%
COC(=O)C1=C(C)N(Cc2cccc(C(F)(F)F)c2)C(=NCc2ccccc2)NC1c1ccc(Cl)cc1 (stereo not given) -0.5%
CC1CCC2(CC1)NC(=O)N(CC(=O)NCc1ccco1)C2=O (stereo not given) -29.4%
